Screens from PubChem.
U2OS ROS induce: ROS inducers in U2OS cancer cells, primary screen, cell-based, H2DCF-DA fluorescence; U2OS ROS induction; actives 2% (n = 46,000); ROS induction (% of piperlongumine), % at 10 µM; in the data active means ROS induction above about 79%, passing the limit was not always enough;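 further: 0% = DMSO vehicle median and 100% = reference compound median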
Numbers without * were called inactive. Many of the other results were omitted from the sample, so hits are more common in it than they were.

SMILES	U2OS ROS induce
C[C@@H]1CN([C@@H](C)CO)C(=O)c2cccc(NC(=O)c3ccc(-c4nccs4)cc3)c2O[C@@H]1CN(C)Cc1ccc(Oc2ccccc2)cc1	30
CN(C)CCCNC(=O)[C@@]1(c2ccc([N+](=O)[O-])cc2)CC(=O)N(C2CCCCC2)[C@@H]1c1ccc(CO)cc1I	31
C[C@@H]1CN([C@H](C)CO)C(=O)Cc2cc(NC(=O)Nc3ccc(F)cc3)ccc2O[C@H]1CN(C)Cc1ccc(C(=O)Nc2ccccc2N)cc1	7
CCCc1nc(C)c2c(=O)[nH]c(-c3cc(S(=O)(=O)N4CCN(CC)CC4)ccc3OCC)nn12	134*
C=CCNC(=O)[C@H]1[C@@H]2C(=O)O[C@@H](c3ccccc3)[C@@H](c3ccccc3)N2[C@@H](c2ccc(OCCO)cc2)[C@]12C(=O)Nc1ccc(C#CCC(C(=O)OC)C(=O)OC)cc12	157*
C[C@@H]1CCCCO[C@@H](CN(C)C(=O)c2ccccc2)[C@@H](C)CN([C@H](C)CO)C(=O)c2cc(NS(=O)(=O)c3cccs3)ccc2O1	5
CNC(=S)N(Cc1ccccc1)Cc1ccccc1	-9
NS(=O)(=O)c1ccc(NC(=O)COc2ccc(F)cc2)cc1	-13
N#CC(C(=O)C(F)(F)F)c1nc2ccccc2[nH]1 (configuration not stated)	-10
C[C@@H]1CN([C@H](C)CO)C(=O)Cc2cc(NS(=O)(=O)c3cn(C)cn3)ccc2O[C@H]1CN(C)Cc1ccc(-c2ccccc2)cc1	33
COc1ccc([Si](C)(C)[C@H]2[C@H](CCO)O[C@@]3(C(=O)N(Cc4ccc(NC(C)=O)cc4)c4ccccc43)[C@@H]2C)cc1	36
COc1ccc(NC(=O)Nc2ccc3c(c2)C(=O)N([C@H](C)CO)C[C@H](C)[C@H](CN(C)Cc2ccc(C(=O)O)cc2)OCCCC[C@@H](C)O3)cc1	33
C=CCNC(=O)[C@H]1[C@@H]2C(=O)O[C@@H](c3ccccc3)[C@@H](c3ccccc3)N2[C@@H](c2ccccc2OCCO)[C@]12C(=O)Nc1ccc(C#CC3(O)CCCCCC3)cc12	102*
O=C(c1cncc(NS(=O)(=O)c2ccc(Cl)cc2)c1)N1CCCc2ccccc21	4
COc1cccc(OC)c1C(=O)NC(=S)NCc1cccnc1	2
O=C(NCC12CC3CC(CC(C3)C1)C2)N1CCN(CCO)CC1	-5
Cc1c(C(=O)O)sc2nc(SCC(=O)Nc3ccccc3C(F)(F)F)[nH]c(=O)c12	-1
CN1CCN(CCCn2c(-c3ccccc3)cn3c4ccccc4nc23)CC1	13
C[C@@H]1CCCCO[C@@H](CN(C)C(=O)Nc2ccccc2)[C@@H](C)CN([C@H](C)CO)C(=O)c2cc(NS(=O)(=O)c3cccs3)ccc2O1	9
C(=NCc1ccc2c(c1)OCO2)c1cccnc1	-16
O=C(Nc1ccccc1Cl)c1cc2ccccc2cc1O	23
C[C@@H]1CCCCO[C@@H](CN(C)S(=O)(=O)c2ccc(F)cc2)[C@@H](C)CN([C@H](C)CO)C(=O)c2cc(NS(=O)(=O)c3ccc(F)cc3)ccc2O1	69
COc1ccc(CCNC(=O)CSc2ncnc3c2nnn3Cc2ccccc2)cc1OC	11
O=C(CCn1c(=S)[nH]c2ccsc2c1=O)NCCc1ccc(Cl)cc1	46
C[C@H]1CN([C@@H](C)CO)C(=O)c2cc(NC(=O)Cc3cn(C)c4ccccc34)ccc2O[C@H]1CN(C)Cc1ccc(-c2ccccc2)cc1	18
SMILES	U2OS ROS induce
O=C(CCSc1nc(-c2ccccc2)cs1)Nc1ccccc1	106*
COc1ccc(NC(=O)N(C)C[C@@H]2Oc3ncc(C#Cc4ccc(OC)c(OC)c4)cc3C(=O)N([C@H](C)CO)C[C@@H]2C)cc1	104*
CCC(C)NC(=O)Cc1ccc(OC)cc1 (configuration not stated)	-11
CCOC(=O)c1c(CN(CC)CC)oc2ccc(OC)cc12	37
CC(CC(=O)NC1CCCCCC1)CC1=NS(=O)(=O)c2ccccc2N1 (configuration not stated)	-7
COCCOC(=O)N1C(=O)[C@@]2(c3cc(C#Cc4ccc(OC)cc4)ccc31)[C@H](C(=O)N1CCc3cc(OC)c(OC)cc3C1)[C@H]1C(=O)O[C@H](c3ccccc3)[C@H](c3ccccc3)N1[C@@H]2c1ccccc1OCCO	50
C[C@@H]1CN([C@H](C)CO)C(=O)Cc2cc(NC(=O)C3CC3)ccc2O[C@H]1CN(C)Cc1ccc(Oc2ccccc2)cc1	20
Cc1ccc(C(=O)CSc2nc3sc(C)c(C)c3c(=O)[nH]2)cc1	22
O=C(c1ccco1)N1CCN(c2ncnc3nc[nH]c23)CC1	-8
CC(C)COc1ccc2c3c(c(=O)oc2c1)CCCC3	22
Cc1ccc(S(=O)(=O)Nc2ccc3c(c2)CC(=O)N([C@H](C)CO)C[C@@H](C)[C@@H](CN(C)S(=O)(=O)c2ccc(Cl)cc2)O3)cc1	94*
CCOc1ccccc1NC(=O)c1ccco1	3
CCc1ccc(NC(=O)Cn2nc(-c3ccc(OC)cc3)ccc2=O)cc1	6
COC(=O)C1=C(C)NC(=O)NC1c1ccccc1OCC(=O)Nc1ccc(C)cc1 (configuration not stated)	0
CC(C)(C)c1ccc(-c2noc(CCn3c(=O)oc4ccccc43)n2)cc1	-2
